Bioassay records: PubChem BioAssay, several laboratories
Rows were chosen to be rich in hits. Some 4.2% of all compounds tested hit in one or more screens of this group.
PfHsp90 set2 – reduces growth (ATP signal) of yeast expressing P. falciparum Hsp90. S. cerevisiae expressing PfHsp90, BacTiter-Glo ATP, 48 h; yeast lacking PDR1 and PDR3 efflux regulators. inhibition, % at 9.4 µM. 310,000 compounds, 0.32% hits;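 active = every replicate shows inhibition above about 80%, whatever the replicate mean, limit read from the data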
tim10-1 inh – growth inhibitors of tim10-1 mutant yeast. S. cerevisiae tim10-1 ts strain growth, BacTiter-Glo, 24 h. inhibition, % at 20 µM. 330,000 compounds, 2.2% hits. AID 463190;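 active = inhibition of at least 40%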;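 also: mutant grown at 25 °C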
NALP3 yeast inh – NALP3 inhibition in yeast; Yeast reconstituted NLRP3/ASC/caspase-1, beta-gal luminescence, 24 h; inhibition, % at 10 µM; 330,000 compounds, 0.39% hits;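 active = inhibition of 50% or more; inactive = inhibition below 50%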
tim23-1 inh – growth inhibitors of tim23-1 mutant yeast. S. cerevisiae tim23-1 growth, BacTiter-Glo luminescence, 24 h. 330,000 compounds, 1.3% hits. inhibition, % at 20 µM;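 active = growth inhibition of the mutant yeast at or above 50%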;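 also: temperature-sensitive mutant grown at 25 °C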
NALP1 inh – blocks the NALP1 inflammasome reconstituted in yeast | S. cerevisiae NALP1/ASC/caspase-1 growth, X-gal OD620, 72 h | inhibition, % at 10 µM | 280,000 compounds, 0.61% hits | AID 2071; in the data active = inhibition mostly above about 24%, no sharp cut-off; inactive = mostly below about 32%
TIM10 inh – growth inhibitors of TIM10 yeast strain; S. cerevisiae TIM10 strain growth, BacTiter-Glo luminescence, 24 h; inhibition, % at 10 µM; 330,000 compounds, 1.4% hits; AID 463195;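 active = inhibition of 40% or more at the single tested concentration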;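 also: wild-type TIM10 isogenic control strain grown at permissive 25 °C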
tim10 confirm – TIM10 yeast growth inhibition, confirmed; S. cerevisiae tim10 strain growth, BacTiter-Glo luminescence, 24 h; shares compounds with TIM10 inh; inhibition, % at 10 µM; 4,600 compounds, 63% hits;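 active = inhibition of yeast growth at or above a set limit in either of two replicates at 10 µM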; also: this counterscreen used the strain with wild-type TIM10
Large screens that a line does not name were inactive (follow-up assays come after a bar, where shown).

Cc1cccc(C(=O)O/N=C(\c2ccccc2)c2cccnc2)c1	none
Cc1ccc(CNC(=S)NC2CCC(C(C)(C)C)CC2)cc1 (stereo not given)	TIM10 inh 42 | tim10 confirm inactive
CCOC(=O)c1cnc2c(ccc3ccccc32)c1NCCO	TIM10 inh 61 | tim10 confirm 69
Nc1cc(-c2ccc(Br)cc2)nc2cc(-c3ccccc3)nn12	none
CCOc1cc(N2CCOCC2)c(OCC)cc1NC(=O)c1cc(S(=O)(=O)N2CCOCC2)ccc1F	none (no result: NALP1 inh)
Cc1cc(C)cc(OCC(=O)OCC(=O)Nc2cc(C)nn2-c2ccccc2)c1	TIM10 inh 82.9 (no result: NALP1 inh) | tim10 confirm inactive
CC(=O)Nc1cccc(Oc2ccc([N+](=O)[O-])cc2Cl)c1	none
CCc1n[nH]c(=S)n1/N=C/c1cc(Br)c(OC)cc1OC	TIM10 inh 53 | tim10 confirm inactive
CCN1C(=S)N[C@@H](CCc2ccccc2)C(C(=O)OC)=C1C	none
S=c1[nH]c(-c2ccccc2)cn1-c1ccccc1	TIM10 inh 46.3 | tim10 confirm 48.9
CC(C)n1c(N2CCN(S(=O)(=O)c3cccc([N+](=O)[O-])c3)CC2)nc2ccccc21	TIM10 inh 41.0 | tim10 confirm 34.5
COc1ccc(NC(=O)c2cc(C)no2)cc1Cl	none
COc1ccc(CNC(=O)[C@H](C)NC(=O)N2CCn3c2nc2ccccc23)cc1	none
O=C(/C=C/c1ccc(Br)cc1)c1ccc(NC2=NCCCS2)cc1	TIM10 inh 52 | tim10 confirm inactive
O=C(Nc1nc(-c2cccs2)cs1)c1ccc([N+](=O)[O-])o1	PfHsp90 set2 84, TIM10 inh 63 (no result: NALP1 inh) | tim10 confirm 87
c1ccc(-n2nnnc2Sc2ncnc3sc4c(c23)CCCC4)cc1	TIM10 inh 43.9 | tim10 confirm inactive
COc1ccccc1NC(=O)Nc1cc(F)ccc1F	TIM10 inh 46 | tim10 confirm inactive
Cc1cccc2nc(-c3ccccc3)nc(N3CCC(O)(c4ccc(Cl)cc4)CC3)c12	TIM10 inh 42.7 | tim10 confirm 54.5
O=C(NC(=S)Nc1ccccn1)c1cc(-c2ccccc2)nc2ccccc12	TIM10 inh 47.2 | tim10 confirm inactive
C=CCN(CC=C)C(=S)NC(=O)/C=C/c1ccc(OC)cc1	TIM10 inh 44.4 | tim10 confirm inactive
Clc1nc(-c2ccccc2)cc(-c2ccc(Br)cc2)n1	TIM10 inh 42 (no result: NALP1 inh) | tim10 confirm 33
CC(C)c1ccccc1NCC(=O)N1CCN(Cc2ccccc2)CC1	none
CCC(C)(C)n1nnnc1C(c1cccnc1)N1CCCc2ccccc21 (stereo not given)	TIM10 inh 40.2 | tim10 confirm 36.9
Nc1ccc(-n2cc(-c3ccccc3)[nH]c2=S)cc1	none
O=C(Cn1cccn1)N1CCCC(N2CCN(c3ccccc3F)CC2)C1 (stereo not given)	none
CN(CCc1ccccn1)S(=O)(=O)c1ccc(F)cc1	none
COC(=O)/C=C/c1ccc2c(c1)S(=O)(=O)N(Cc1ccc(OC)cc1)[C@H]2CC(=O)OC	none (no result: NALP1 inh)
Brc1ccc(C2=Nc3cccc4cccc(c34)N2)o1	none
Fc1ccc(C2=Nc3cccc4cccc(c34)N2)cc1	TIM10 inh 44 | tim10 confirm inactive
O=C(Nc1ccccc1)Nc1cccc(Cl)c1Cl	TIM10 inh 45 | tim10 confirm inactive
Cc1cccc(-n2ncc3c(NC(C)C)ncnc32)c1	none (no result: NALP1 inh)
Cc1[nH]c2ccccc2c1NC(=O)CN1CCN(c2cccc(C(F)(F)F)c2)CC1	none
O=C(c1cc(Cl)ccc1[N+](=O)[O-])n1cnc2ccccc21	TIM10 inh 40.6 | tim10 confirm inactive
COc1ccc(CC(=O)NCc2nc(-c3ccccc3)no2)cc1	none (no result: PfHsp90 set2)
CCC(Oc1ccccc1)C(=O)OCC(=O)Nc1sccc1C(N)=O (stereo not given)	none (no result: NALP1 inh)
Cc1cccc(C(=O)NCCNc2nc3cc(C)c(C)cc3cc2C)c1	TIM10 inh 45.1 | tim10 confirm 39.4
CC(C)(C)n1nnnc1C(c1cccc(C#N)c1)N1CCCc2ccccc21 (stereo not given)	TIM10 inh 43.0 | tim10 confirm inactive
CCOC(=O)C1=C(C)N=c2s/c(=C\c3ccc(OCC(=O)O)cc3)c(=O)n2C1c1ccccc1 (stereo not given)	none
O=S(=O)(c1cccc(NC(=S)N2CCN(c3ccccc3F)CC2)c1)C(F)F	TIM10 inh 46.8 | tim10 confirm 36.0
C/C=C(\C)C(=O)N1CCC(C(=O)c2ccccc2)CC1	none
CCOc1ccc(Oc2cc(NC(=O)c3ccco3)cc([N+](=O)[O-])c2)cc1	none (no result: tim10-1 inh, NALP3 yeast inh, tim23-1 inh, TIM10 inh)
Cc1ccc(S(=O)(=O)N(c2ccc(Br)cc2)C2C=CS(=O)(=O)C2)cc1 (stereo not given)	none
COc1ccc(N(CC(=O)Nc2ccc(C)c(F)c2)S(=O)(=O)c2c(C)noc2C)cc1	none
Cc1cc(NC(=O)COC(=O)c2cnccn2)ccc1Br	none (no result: NALP1 inh)
CCOC(=O)c1cnn(-c2ccc(NS(=O)(=O)c3ccc(Cl)cc3)cc2)c1C(F)(F)F	TIM10 inh 52 | tim10 confirm inactive
Clc1cccc(Cl)c1CSc1cc2c(nn1)-c1ccccc1CC2	TIM10 inh 40 | tim10 confirm inactive
CC12CCC(C(=O)NCc3ccc4c(c3)OCO4)(C(=O)C1=O)C2(C)C (stereo not given)	TIM10 inh 41 | tim10 confirm inactive
COc1ccccc1NC(=O)Nc1ccc(Cc2ccncc2)cc1	TIM10 inh 44 (no result: PfHsp90 set2) | tim10 confirm 39
OC(c1ccccc1)c1ccncc1 (stereo not given)	none (no result: NALP1 inh)
Cc1onc(-c2ccccc2)c1C(=O)N(Cc1ccco1)Cc1cccs1	none (no result: tim10-1 inh, NALP3 yeast inh, tim23-1 inh, TIM10 inh)
Cc1cccc2cccnc12	none (no result: NALP1 inh)
Cc1ccc(CN2C(=O)CNC2=S)cc1	none
CCOC(=O)Nc1ccc2c(c1)nc(CN1CCCCC1)n2C	none (no result: PfHsp90 set2)
COc1ccc(CCN(C)C(=S)NC(=O)c2ccc(F)cc2Cl)cc1OC	TIM10 inh 45.2 | tim10 confirm inactive
COc1ccc(NC(=O)c2cc3n(n2)C(C(F)(F)F)CC(c2ccc4c(c2)OCO4)N3)cc1OC (stereo not given)	TIM10 inh 40.6 | tim10 confirm 35.2
COc1cc(C(=O)NCCNc2nc3ccc(C)cc3cc2C#N)cc(OC)c1OC	none
O=S(=O)([N-]c1nc2ccccc2nc1-n1cc[n+](Cc2ccccc2)c1)c1ccc(Br)cc1	none (no result: PfHsp90 set2)
CCCc1cc(=O)[nH]c(SCC(=O)NCCN2C(=O)CSC2=O)n1	none (no result: NALP1 inh)
COc1ccccc1N(C)S(=O)(=O)c1ccc(C(=O)Nc2nc(C)cs2)cc1	none
O=C(NCc1n[nH]c(=O)c2ccccc12)C1CC(=O)N(c2ccccc2)C1 (stereo not given)	none (no result: NALP1 inh)
N=C1SC(CC(=O)Nc2ccc([N+](=O)[O-])cc2)C(=O)N1c1ccccc1 (stereo not given)	TIM10 inh 57.4 | tim10 confirm inactive
